The list is not random: actives were taken first. Their share in the collection is about 2.7%.
TGFb SMAD3 inh = inhibitors of TGF-b signaling; HepG2 CAGA-GFP TGF-b/SMAD3 reporter, GFP fluorescence, 18 h; TGF-beta stimulated, 500 pg/mL final; Potency, µM (series often up to 46.1 µM), for inactives: top-dose activity, negative = inhibition, actives largely listed as inhibitors; hit rate 1.2% among 410,000; AID 588855; also: % is scaled to controls: 0 for no effect and ±100 for the full control effect; nearly all actives have a fitted effect of over 65% in size
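GFP signal (ex488/em500-530) from TGF-beta-stimulated HEPG2 CAGA-GFP cells, 500 pg/mL final, 18 h at 37 degrees C in DMEM plus 1% FBS, normalized to unstimulated and DMSO-stimulated controls.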
12-LOX inh = blocks human arachidonate 12S-lipoxygenase | purified 12hLO, xylenol orange hydroperoxide absorbance | hit rate 1.1% among 580,000 | Potency, µM (doses to about 108 µM), inactives show top-dose activity change, negative = inhibition, usual class: inhibitors | AID 1671190 | P18054; also: % is scaled to controls: 0 for no effect and ±100 for the full control effect
Target sequence (P18054 whole entry, looked up): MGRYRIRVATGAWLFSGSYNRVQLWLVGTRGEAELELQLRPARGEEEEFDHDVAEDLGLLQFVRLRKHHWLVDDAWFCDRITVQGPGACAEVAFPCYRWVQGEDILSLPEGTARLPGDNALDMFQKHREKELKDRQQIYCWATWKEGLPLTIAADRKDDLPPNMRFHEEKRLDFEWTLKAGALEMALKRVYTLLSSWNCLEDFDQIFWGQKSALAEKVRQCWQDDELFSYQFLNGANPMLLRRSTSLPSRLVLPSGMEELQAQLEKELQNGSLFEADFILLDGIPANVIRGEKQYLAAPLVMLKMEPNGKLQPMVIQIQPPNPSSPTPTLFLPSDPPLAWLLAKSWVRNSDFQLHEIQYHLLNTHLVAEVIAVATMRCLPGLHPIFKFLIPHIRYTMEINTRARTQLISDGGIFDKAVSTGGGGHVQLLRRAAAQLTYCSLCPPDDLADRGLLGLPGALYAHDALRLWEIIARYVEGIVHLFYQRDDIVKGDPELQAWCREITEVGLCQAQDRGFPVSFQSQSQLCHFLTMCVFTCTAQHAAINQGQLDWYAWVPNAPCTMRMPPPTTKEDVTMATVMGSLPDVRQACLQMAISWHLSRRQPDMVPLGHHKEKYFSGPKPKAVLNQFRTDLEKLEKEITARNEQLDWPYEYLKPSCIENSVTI
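Purified human 12hLO (150 nM final) in 25 mM Hepes, 0.01% Triton X-100, pH 7.0 was preincubated 15 min at room temperature with compound. Then 40 uM arachidonic acid was added, 30 min. Hydroperoxide was read by Fe-XO absorbance ratio 573/405 nm.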
HepG2 viability = kills HepG2 cells in TGF-b inhibitor counter-screen | HepG2 CAGA-GFP viability, ATP luminescence, 18 h | Potency, µM (series often up to 46.1 µM), for inactives: at the top dose activity change, negative = cytotoxicity, actives largely listed as cytotoxic | hit rate 0.76% among 410,000 | AID 588856
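CellTiter-Glo luminescence gave cytotoxicity after 18 hours at 37 degrees C. The cells were HepG2 CAGA-GFP in 1% FBS DMEM, stimulated with 500 pg/mL TGF-beta after compound addition. %Activity was normalised to no-cell wells (complete cell-killing) and DMSO (no toxicity), and curves were fitted and classified.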
ATXN2 expr inh = ATXN2 expression inhibition; HEK-293 ATXN2-luciferase reporter, luminescence, 24 h; Potency, µM (highest dose often 57 µM), inactives show at the top dose activity change, negative = inhibition, hits mostly inhibitors; AID 1745845; hit rate 0.72% among 360,000; also: % is scaled to controls: 0 for no effect and ±100 for the full control effect; nearly all actives have a fitted effect of over 55% in size
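qHTS (up to 57 uM final) was run with 24 h compound exposure of reporter cells at 37 °C. Each well was multiplexed: SteadyGlo luminescence measured ATXN2-luciferase expression after a fluorogenic Gly-Phe-AFC viability readout (25 uM final).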
S2 tox = viability counter-screen for ATXN expression inhibitors | Potency, µM (series often up to 56.7 µM), usual class: cytotoxic | AID 651635 | hit rate 0.49% among 400,000 | S2 cells (HEK-293 line with an ATXN2-luciferase reporter) viability, CellTiter-Fluor protease fluorescence, 24 h; also: nearly all actives have a fitted effect of over 40% in size
* = called active by the depositor. Calls follow the shape of the dose curve; as a rule, active = well fitted curve in the direction sought with a large enough effect; inconclusive = small, poorly fitted or top-dose-only effect, or another doubt; inactive = no such curve, though single readings can be large; an effect the other way counts as inactive or inconclusive. Potency is read from the fitted curve at half-maximal effect.

How did C=CCC[C@@H](Cc1ccc(F)cc1)C(=O)OC[C@@H](Cc1c[nH]c2ccccc12)NC(=O)[C@@H](CC=C)CC(=O)N(CCO)Cc1ccccc1 do in these assays?
TGFb SMAD3 inh: 12.6µM*; 12-LOX inh: -12.2%; HepG2 viability: -69.4%; ATXN2 expr inh: inconclusive; S2 tox: inconclusive

What do the screens show for `COC(=O)C1=C(N)Oc2cc(C)n(Cc3ccccc3)c(=O)c2C1c1ccccc1OC` (configuration not stated)?
12-LOX inh: -12.0%

How did O=C(Nc1cc2c(cc1C(=O)C1CC1)OCCO2)c1ccco1 do in these assays?
12-LOX inh: -16.6%

What do the screens show for `CCCCN1C(=O)c2[nH]nc(-c3ccccc3O)c2C1c1ccc(OCc2ccccc2)cc1` (configuration not stated)?
TGFb SMAD3 inh: 3.55µM*; 12-LOX inh: 1.4%; HepG2 viability: -69.6%

How did S=c1[nH]nc(-c2ccco2)n1/N=C/C=C/c1ccco1 do in these assays?
TGFb SMAD3 inh: -0.3%; 12-LOX inh: inconclusive; HepG2 viability: 8.7%; ATXN2 expr inh: 5.9%; S2 tox: inactive

Results for Cc1cc(N2CCN(c3ccc([N+](=O)[O-])c4cccnc34)CC2)c2ccccc2n1 ?
TGFb SMAD3 inh: inconclusive; HepG2 viability: 3.16µM*; ATXN2 expr inh: inconclusive; S2 tox: inconclusive

How did O=C(CSc1nc(-c2ccc(F)cc2)[nH]c1-c1ccc(F)cc1)Nc1ccc2c(c1)OCO2 do in these assays?
TGFb SMAD3 inh: 7.08µM*; 12-LOX inh: -27.0%; HepG2 viability: -68.6%; ATXN2 expr inh: inconclusive; S2 tox: inconclusive

What do the screens show for `CC(C)CCNC1=NCCCCC1`?
TGFb SMAD3 inh: inconclusive; 12-LOX inh: 6.1%; HepG2 viability: 11.2µM*; ATXN2 expr inh: 3.8%; S2 tox: inactive

What do the screens show for `Cc1cccc(NC(=O)c2ccc(F)c(S(=O)(=O)NCc3ccco3)c2)c1`?
TGFb SMAD3 inh: -23.4%; 12-LOX inh: inconclusive; HepG2 viability: -8.7%; ATXN2 expr inh: -21.1%; S2 tox: inactive

Results for CN(C)S(=O)(=O)N1CC=C(c2c[nH]c3ccccc23)CC1 ?
12-LOX inh: 17.8µM*

What do the screens show for `C=Cc1ccc(Cn2c(C(=O)O)c(CNCc3cccs3)c3ccc(C)cc32)cc1`?
TGFb SMAD3 inh: inconclusive; 12-LOX inh: inconclusive; HepG2 viability: 12.6µM*; ATXN2 expr inh: inconclusive

What do the screens show for `CC(C)n1c(=S)[nH]c2c1c(=O)[nH]c(=O)n2C`?
TGFb SMAD3 inh: -3.3%; 12-LOX inh: 5.01µM*; HepG2 viability: 7.9%; ATXN2 expr inh: -7.2%; S2 tox: inactive

What do the screens show for `Cc1ccc(-c2ocnc2C(=O)Nc2ccc(C)c(C)c2)s1`?
12-LOX inh: -3.5%

What do the screens show for `Cc1cccc(-c2nc(SCC(=O)Nc3ccc4c(c3)OCO4)c(-c3ccccc3)[nH]2)c1`?
TGFb SMAD3 inh: 12.6µM*; 12-LOX inh: -3.9%; HepG2 viability: -22.3%; ATXN2 expr inh: inconclusive; S2 tox: inconclusive

Results for Cc1ccc(NS(=O)(=O)c2ccc(-c3cnc(C4CC4)o3)cc2)c(C)c1 ?
TGFb SMAD3 inh: 12.6µM*; 12-LOX inh: -27.3%; HepG2 viability: -68.2%; S2 tox: inconclusive

How did CC1CCC(C(=O)Nc2ccc3ccccc3c2)CC1 (configuration not stated) do in these assays?
12-LOX inh: 47.5%

What do the screens show for `COc1ccc2c(c1)CCN=C2C[C@H]1CN(C(=O)c2ccc(C#N)cc2)CC[C@H]1CC(=O)O`?
12-LOX inh: 63.1µM*

What do the screens show for `CCOc1cc(CNc2ccccc2)cc(Br)c1OCc1ccc(F)cc1`?
TGFb SMAD3 inh: -6.3%; 12-LOX inh: -10.3%; HepG2 viability: -1.2%; ATXN2 expr inh: -1.3%; S2 tox: inactive

How did O=C(Nc1ccc(OC(F)F)cc1)c1ncc(Cl)c(Cl)c1Cl do in these assays?
TGFb SMAD3 inh: 0.5%; 12-LOX inh: 12.6%; HepG2 viability: -43.3%; S2 tox: inactive

What do the screens show for `CC(C)c1ccc(/C=C/C(=O)N2CCN(C/C=C/c3ccccc3)CC2)cc1`?
12-LOX inh: 15.5%

Results for Cc1cccc(N2C(S)=C(C#N)C(=O)NC2c2ccco2)c1 (configuration not stated) ?
TGFb SMAD3 inh: -12.3%; 12-LOX inh: -34.0%; HepG2 viability: -1.9%; ATXN2 expr inh: -18.5%; S2 tox: inactive

How did O=C(CSC1CCCCC1)c1ccc(O)cc1O do in these assays?
12-LOX inh: 44.7µM*

Results for Clc1ccc2nc(-c3cccc(Br)c3)cn2c1 ?
12-LOX inh: 12.6µM*

Results for N#C/C(=C\c1ccc([N+](=O)[O-])o1)C(=O)NC1CCCCC1 ?
12-LOX inh: 15.8µM*

Results for Fc1ccccc1Cn1c(-c2ccccc2)nc2ccccc21 ?
TGFb SMAD3 inh: inconclusive; 12-LOX inh: -15.2%; HepG2 viability: -68.2%; ATXN2 expr inh: inconclusive; S2 tox: 31.6µM*

How did Cc1ccc(NC(=O)c2cnc3ccccc3n2)c(C)c1 do in these assays?
12-LOX inh: 4.9%

What do the screens show for `Nc1c(C(=O)N/N=C/c2ccc(Cl)cc2)cnn1-c1ccccc1`?
TGFb SMAD3 inh: -0.4%; 12-LOX inh: -19.3%; HepG2 viability: 12.0%; ATXN2 expr inh: 12.2%; S2 tox: inactive

How did O=C(NC1CCCC1)c1ccc(CSc2nc3cccnc3n2Cc2ccccc2)cc1 do in these assays?
TGFb SMAD3 inh: 17.8µM*; 12-LOX inh: 2.3%; HepG2 viability: -43.0%; ATXN2 expr inh: 7.4%; S2 tox: inactive

What do the screens show for `CCNC(=S)N/N=C/c1c(F)cccc1F`?
12-LOX inh: 3.6%

Results for CC(=O)Nc1ccc(S(=O)(=O)N2CCC(c3nc4ccc(C)cc4[nH]3)CC2)cc1 ?
TGFb SMAD3 inh: inconclusive; 12-LOX inh: -9.6%; HepG2 viability: 14.9%; ATXN2 expr inh: -14.1%; S2 tox: inactive

Results for COc1cccc(CNC(=O)c2ccc(S(=O)(=O)N3CCc4ccccc4C3)cc2)c1 ?
12-LOX inh: 5.7%

What do the screens show for `CC[C@H]1OC(=O)[C@H](C)C(=O)[C@H](C)[C@@H](O[C@H]2O[C@H](C)C[C@H](N(C)C)[C@@H]2O)[C@](C)(OC)C[C@@H](C)C(=O)[C@H](C)[C@H]2N(CCCCn3cnc(-c4cccnc4)c3)C(=O)O[C@]12C`?
12-LOX inh: 4.85µM*; ATXN2 expr inh: inconclusive

How did COc1cc(/C=N/NC(N)=S)ccc1OC(=O)c1ccc(C)cc1 do in these assays?
TGFb SMAD3 inh: -3.6%; 12-LOX inh: inconclusive; HepG2 viability: -15.8%; ATXN2 expr inh: -8.8%; S2 tox: inactive

What do the screens show for `COc1cccc(C2=Nn3c(nnc3-c3ccccc3O)SC2)c1`?
TGFb SMAD3 inh: -4.8%; 12-LOX inh: 0.0%; HepG2 viability: -17.2%; ATXN2 expr inh: -2.4%; S2 tox: inactive

What do the screens show for `Cc1ccc(-c2cc(C(=O)O)c3ccccc3n2)o1`?
12-LOX inh: 11.2µM*

Results for CCn1c(SCC(=O)N/N=C/c2ccc(OC)c(OC)c2)nc2ccccc21 ?
TGFb SMAD3 inh: 41.7%; 12-LOX inh: 18.2%; HepG2 viability: 4.9%; ATXN2 expr inh: 5.5%; S2 tox: inactive

What do the screens show for `COc1cc(Cl)ccc1C(=O)NC1CCN(c2cc(C(F)(F)F)nc(C)n2)CC1`?
12-LOX inh: 26.0%

Screening data as filed in PubChem.
